Reference: PubChem BioAssay (NCATS)
Inconclusive results are not listed. Active and inactive are the calls of the source. Calls follow the shape of the dose curve; as a rule, active = well fitted curve in the direction sought with a large enough effect; inconclusive = small, poorly fitted or top-dose-only effect, or another doubt; inactive = no such curve, though single readings can be large; an effect the other way counts as inactive or inconclusive.

Key:
[1] = qHTS of pediatric cancer cell lines to identify multiple opportunities for drug repurposing: Primary screen for TC32 cells (AID 1347089); also: nearly all actives have a fitted effect of over 60% in size; as to activity change, negative = cytotoxic: % is scaled to controls: 0 for no effect and ±100 for the full control effect
In short: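 TC32 cells, 500-1,000/well in growth medium, compound-treated 48 h at 37 °C; viability from CellTiter-Glo luminescence. Primary screen: MIPE 11-point (0.78 nM–46 µM final), NPC 8-point (0.59 nM–46 µM final); confirmatory at 11-point dilutions.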

[2] = qHTS of pediatric cancer cell lines to identify multiple opportunities for drug repurposing: Primary screen for DAOY cells (AID 1347090); also: nearly all actives have a fitted effect of over 55% in size;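 as to activity change, negative = cytotoxic: series mostly up to about 46 µM; plate controls were DMSO for no effect and bortezomib for full effect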
In short: (§1)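 Eight- or eleven-point concentration series, 48 h treatment at 37 degrees C in growth media; readout CellTiter-Glo luminescence. Potency and efficacy were taken from the concentration-response curves.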

[3] = qHTS of pediatric cancer cell lines to identify multiple opportunities for drug repurposing: Primary screen for SJ-GBM2 cells (AID 1347091);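 as to activity change, negative = cytotoxic: plate controls were DMSO neutral control for no effect and bortezomib for full effect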
In short: as §1

[4] = qHTS of pediatric cancer cell lines to identify multiple opportunities for drug repurposing: Primary screen for A673 cells (AID 1347092); also: nearly all actives have a fitted effect of over 45% in size; as to activity change, negative = cytotoxic: % is scaled to controls: 0 for no effect and ±100 for the full control effect
In short: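 A673 cells (500-1,000 cells/well) were treated 48 hours at 37 degrees C with compounds at 11-point (0.78 nM to 46 µM) or 8-point (0.59 nM to 46 µM) dilutions. Viability read by CellTiter-Glo luminescence; concentration-response curves fitted.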

[5] = qHTS of pediatric cancer cell lines to identify multiple opportunities for drug repurposing: Primary screen for SK-N-MC cells (AID 1347093);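 as to activity change, negative = cytotoxic: series mostly up to about 46 µM; plate controls were DMSO neutral control for no effect and bortezomib for full effect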
In short: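 Metabolically active cells were quantified by ATP-dependent luminescence (CellTiter-Glo, 15 min at room temperature) following 48 h treatment. Cells had been plated at 500-1,000 per well and settled for 5 h beforehand.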

[6] = qHTS of pediatric cancer cell lines to identify multiple opportunities for drug repurposing: Primary screen for NB-EBc1 cells (AID 1347095);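 as to activity change, negative = cytotoxic: plate controls were DMSO neutral control for no effect and bortezomib for full effect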
In short: (§2)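 Luminescence from CellTiter-Glo served as readout of metabolically active cells after 48 h compound exposure. Titrations: MIPE 11-point, from 0.78 nM; NPC 8-point, from 0.59 nM (final). Concentration-response curves came straight from the primary screen.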

[7] = qHTS of pediatric cancer cell lines to identify multiple opportunities for drug repurposing: Primary screen for U-2 OS cells (AID 1347096); also: nearly all actives have a fitted effect of over 50% in size;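 as to activity change, negative = cytotoxic: plate controls were DMSO wells for no effect and bortezomib positive control wells for full effect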
In short: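 Cells (500-1,000/well) in growth media were settled 5 h at 37 degrees C, then given compounds for 48 h. Viability was read as CellTiter-Glo luminescence. Primary runs used MIPE at 11 points (0.78 nM-46 µM) and NPC at 8 points (0.59 nM-46 µM); follow-ups used 11 points.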

[8] = qHTS of pediatric cancer cell lines to identify multiple opportunities for drug repurposing: Primary screen for Saos-2 cells (AID 1347097); also: nearly all actives have a fitted effect of over 40% in size; as to activity change, negative = cytotoxic: % is scaled to controls: 0 for no effect and ±100 for the full control effect
In short: as §2

[9] = qHTS of pediatric cancer cell lines to identify multiple opportunities for drug repurposing: Primary screen for BT-37 cells (AID 1347094);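 as to activity change, negative = cytotoxic: series mostly up to about 57 µM; plate controls were DMSO for no effect and bortezomib for full effect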
In short: as §2

[10] = qHTS of pediatric cancer cell lines to identify multiple opportunities for drug repurposing: Primary screen for SK-N-SH cells (AID 1347098); also: nearly all actives have a fitted effect of over 65% in size;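 as to activity change, negative = cytotoxic: DMSO served as neutral control and bortezomib at 2.3 µM as positive control; % is scaled to controls: 0 for no effect and ±100 for the full control effect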
In short: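 Cells (500-1,000/well) rested 5 h, then received compounds for 48 h; metabolically active cells were measured by CellTiter-Glo luminescence. Final concentrations spanned up to 46 µM (MIPE, 11-point) or 0.59 nM-46 µM (NPC, 8-point) in primary screens, 11-point in follow-ups.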
Potency is read from the fitted curve at half-maximal effect.

CCC(C)SSc1ncc[nH]1 (stereo not given)
inactive: Potency [1] | Potency [7]
active: Potency [2] 18700 nM | Potency [3] 20900 nM | Potency [4] 18700 nM | Potency [5] 3720 nM | Potency [6] 5900 nM | Potency [8] 18700 nM

CN(C)c1nc(Cc2ccc(NC(=O)c3ccc(C(F)(F)F)cc3)cc2)nc(N(C)C)c1CC(=O)O
inactive: Potency [1] | Potency [2] | Potency [3] | Potency [4] | Potency [5] | Potency [9] | Potency [6] | Potency [7] | Potency [8] | Potency [10]

CN[C@@H]1[C@@H](O)[C@@H](O[C@@H]2[C@@H](O)[C@H](O[C@H]3O[C@H](CN)[C@@H](O)[C@H](O)[C@@H]3O)[C@@H](N)C[C@@H]2NC(=O)[C@@H](O)CN)OC[C@]1(C)O
inactive: Potency [1] | Potency [2] | Potency [3] | Potency [4] | Potency [5] | Potency [9] | Potency [6] | Potency [7] | Potency [8]

CO[C@H]1C=CO[C@@]2(C)Oc3c(C)c(O)c4c(O)c(c(C=NN5CCN(C)CC5)c(O)c4c3C2=O)NC(=O)C(C)=CC=C[C@H](C)[C@H](O)[C@@H](C)[C@@H](O)[C@@H](C)[C@H](OC(C)=O)[C@H]1C
inactive: activity change, negative = cytotoxic [1] 6.56% [at 9.17 µM] | activity change, negative = cytotoxic [2] -7.74% [at 9.22 µM] | activity change, negative = cytotoxic [3] 4.67% [at 9.22 µM] | activity change, negative = cytotoxic [4] 0.264% [at 9.22 µM] | activity change, negative = cytotoxic [5] -4.39% [at 9.22 µM] | activity change, negative = cytotoxic [9] -9.92% [at 11.5 µM] | activity change, negative = cytotoxic [6] -7.84% [at 9.22 µM] | activity change, negative = cytotoxic [7] -1.44% [at 9.22 µM] | activity change, negative = cytotoxic [10] -10.6% [at 11.4 µM]

CC[C@H](NC(=O)[C@H](C)NC)C(=O)N1C[C@@H](O)C[C@H]1Cc1c(-c2[nH]c3cc(F)ccc3c2C[C@H]2C[C@H](O)CN2C(=O)[C@H](CC)NC(=O)[C@H](C)NC)[nH]c2cc(F)ccc12
inactive: Potency [1] | Potency [7]
active: Potency [2] 2350 nM | Potency [3] 46.9 nM | Potency [4] 11.8 nM | Potency [5] 1180 nM | Potency [9] 217 nM | Potency [6] 418 nM | Potency [8] 372 nM

Cc1ccc(C(=O)N(CCCN)[C@@H](c2oc3cc(Cl)ccc3c(=O)c2Cc2ccccc2)C(C)C)cc1
active: Potency [1] 3.3 nM | Potency [2] 1 nM | Potency [3] 1 nM | Potency [4] 1 nM | Potency [5] 23500 nM | Potency [9] 1 nM | Potency [6] 1 nM | Potency [8] 1 nM

CNC1CCC(N(Cc2cccc(-c3ccncc3)c2)C(=O)c2sc3ccccc3c2Cl)CC1 (stereo not given)
active: Potency [3] 23500 nM | Potency [4] 14800 nM | Potency [5] 23500 nM | Potency [9] 24300 nM | Potency [6] 26400 nM | Potency [8] 26400 nM | Potency [10] 24100 nM
inactive: Potency [1] | Potency [2] | Potency [7]

N[C@@H](CC(=O)N1CCn2c(nnc2C(F)(F)F)C1)Cc1cc(F)c(F)cc1F
active: Potency [5] 18700 nM
inactive: Potency [1] | Potency [2] | Potency [3] | Potency [4] | Potency [9] | Potency [7]

CC(=O)OCC(=O)[C@@]1(O)CC[C@H]2[C@@H]3CCC4=CC(=O)C=C[C@]4(C)[C@@H]3[C@@H](O)C[C@@]21C
inactive: Potency [1] | Potency [2] | Potency [3] | Potency [4] | Potency [5] | Potency [9] | Potency [7] | Potency [8] | Potency [10]

COc1ccc2c(c1)CC[C@H]1[C@@H]2CC[C@]2(C)[C@@H](NCCCCCCN3C(=O)C=CC3=O)CC[C@H]12
inactive: Potency [1] | Potency [2] | Potency [3] | Potency [4] | Potency [5] | Potency [9] | Potency [6] | Potency [7]

C[C@]12CCC3=C4CCC(=O)C=C4CC[C@@H]3[C@H]1CC[C@@]2(O)CC#N
inactive: Potency [1] | Potency [2] | Potency [3] | Potency [4] | Potency [5] | Potency [9] | Potency [7] | Potency [8] | Potency [10]

CCCCC(F)(F)[C@@]1(O)CC[C@H]2[C@H](CC(=O)[C@@H]2CCCCCCC(=O)O)O1
inactive: Potency [1] | Potency [2] | Potency [3] | Potency [4] | Potency [5] | Potency [9] | Potency [6] | Potency [7] | Potency [8] | Potency [10]

CC(NCCc1ccc(O)cc1)C(O)c1ccc(O)cc1 (stereo not given)
inactive: Potency [1] | Potency [2] | Potency [3] | Potency [4] | Potency [5] | Potency [9] | Potency [6] | Potency [7] | Potency [8] | Potency [10]

Nc1ccc(-c2ccc3ncc4ccc(=O)n(-c5cccc(C(F)(F)F)c5)c4c3c2)cn1
active: Potency [1] 10.4 nM | Potency [2] 7.4 nM | Potency [3] 3 nM | Potency [4] 3 nM | Potency [5] 0.1 nM | Potency [9] 10.9 nM | Potency [6] 11.8 nM | Potency [7] 1480 nM | Potency [8] 148 nM

CN[C@@H]1CN(c2ccc3c(=O)c(C(=O)O)cn(-c4nccs4)c3n2)C[C@@H]1OC
active: Potency [1] 12800 nM | Potency [2] 8120 nM | Potency [3] 1150 nM | Potency [4] 8120 nM | Potency [5] 1290 nM | Potency [9] 3350 nM | Potency [6] 407 nM | Potency [10] 9370 nM
inactive: Potency [7] | Potency [8]

CN1C(=O)C(Cc2c[nH]c3ccccc23)NC1=S (stereo not given)
inactive: Potency [1] | Potency [2] | Potency [3] | Potency [4] | Potency [5] | Potency [9] | Potency [6] | Potency [7] | Potency [8] | Potency [10]
